# PubChem BioAssay (Tox21)
# Results filed as inconclusive are left out. A call without a number means that no potency is given here. Calls of active or inactive are those of the source. Unless noted, calls come from the whole dose curve; as a rule, active = well fitted curve in the direction sought with a large enough effect in the repeat runs; inconclusive = weak or mixed curves; inactive = no such curve, though single readings can be large; an effect the other way counts as inactive or inconclusive. Non-standard residues stand in square brackets, D forms with d. Residues, ends and D or L forms follow the SMILES beside them. Orn = NCCC[C@H](N)C(=O)O
# What was measured:
# [1] = qHTS assay to identify aromatase inhibitors - cell viability counter screen (AID 743084);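 note: cells stimulated with testosterone during compound exposure; nearly all actives have a fitted effect of over 55% in size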; note: potency is the fitted concentration of half-maximal effect
# [2] = qHTS assay to identify small molecule that activate the aryl hydrocarbon receptor (AhR) signaling pathway - cell viability counter screen (AID 743086); note: nearly all actives have a fitted effect of over 45% in size; note: potency is the fitted concentration of half-maximal effect
# Summary of the method: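 HepG2-AhR-luc (HG2L7.5c1) cells, 4000/well, treated 24 h at 37 C with compound; viability measured as CellTiter-Fluor fluorescence after 30 min in the same wells as the luciferase read.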
# [3] = biological target: Peroxisome proliferator-activated receptor gamma (Homo sapiens) (UniProt P37231); experiment: qHTS assay to identify small molecule agonists of the peroxisome proliferator-activated receptor gamma (PPARg) signaling pathway (AID 743094; active = well fitted activation curve with a large enough effect in the signal ratio in the repeat runs, not every such curve was filed as active; the % refers to the signal ratio; note: potency is the fitted concentration of half-maximal effect)
# Sequence of Peroxisome proliferator-activated receptor gamma (Homo sapiens) (P37231 whole entry, looked up): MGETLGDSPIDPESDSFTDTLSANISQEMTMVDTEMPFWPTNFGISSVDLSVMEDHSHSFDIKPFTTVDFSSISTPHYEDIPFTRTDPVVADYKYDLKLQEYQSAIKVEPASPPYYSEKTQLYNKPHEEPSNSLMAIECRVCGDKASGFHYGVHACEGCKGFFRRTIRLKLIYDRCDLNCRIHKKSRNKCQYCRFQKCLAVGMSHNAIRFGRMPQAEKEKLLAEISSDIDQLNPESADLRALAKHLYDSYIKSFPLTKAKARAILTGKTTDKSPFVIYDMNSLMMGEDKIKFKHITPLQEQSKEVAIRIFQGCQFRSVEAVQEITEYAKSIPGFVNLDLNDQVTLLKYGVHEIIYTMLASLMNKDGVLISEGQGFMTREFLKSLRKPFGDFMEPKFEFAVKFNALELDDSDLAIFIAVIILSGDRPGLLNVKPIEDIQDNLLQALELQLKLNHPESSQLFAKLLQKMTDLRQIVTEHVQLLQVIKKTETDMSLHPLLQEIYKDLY
# Summary of the method: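 HEK293H PPARg-bla cells, 5 h settle at 37C/5% CO2; compound (DMSO) 17 h, 37C; B/G FRET substrate 1 h RT; fluorescence intensity read-out. qHTS format.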
# [4] = qHTS assay to identify small molecule antagonists of the peroxisome proliferator-activated receptor gamma (PPARg) signaling pathway - cell viability counter screen (AID 743194); note: nearly all actives have a fitted effect of over 55% in size; note: potency is the fitted concentration of half-maximal effect
# Summary of the method: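 Cytotoxicity counter screen in PPARg-bla HEK293H cells, same wells as reporter assay. Compounds plus 50 nM rosiglitazone (final) for 17 h at 37 C, then viability read by CellTiter-Glo luminescence.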
# [5] = qHTS assay for small molecule agonists of the antioxidant response element (ARE) signaling pathway - cell viability counter screen (AID 743203; calls by dose curve; note: nearly all actives have a fitted effect of over 55% in size; note: potency is the fitted concentration of half-maximal effect)
# Summary of the method: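 Luminescence read-out (CellTiter-Glo, 30 min at room temperature) measured cell viability in the same wells as the ARE beta-lactamase reporter. HepG2 ARE-bla cells were treated with compounds for 16 hrs at 37C/5% CO2.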
# [6] = qHTS assay for small molecule activators of the heat shock response signaling pathway - cell viability counter screen (AID 743209); note: nearly all actives have a fitted effect of over 50% in size; note: potency is the fitted concentration of half-maximal effect
# Summary of the method: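 HSE-bla HeLa; 1500 cells/well; overnight 37 C, 5% CO2; compound 5 h 37 C; LiveBLAzer B/G substrate 2.5 h RT; CellTiter-Glo 30 min RT; luminescence.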
# [7] = biological target: Aryl hydrocarbon receptor (Homo sapiens) (UniProt P35869); experiment: qHTS assay to identify small molecule that activate the aryl hydrocarbon receptor (AhR) signaling pathway (AID 743085); note: nearly all actives have a fitted effect of over 15% in size; note: potency is the fitted concentration of half-maximal effect;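 for activation: HG2L7.5c1 human HepG2 liver cells with stably integrated DRE-driven firefly reporter; series mostly up to about 70 µM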
# Sequence of Aryl hydrocarbon receptor (Homo sapiens) (P35869 whole entry, looked up): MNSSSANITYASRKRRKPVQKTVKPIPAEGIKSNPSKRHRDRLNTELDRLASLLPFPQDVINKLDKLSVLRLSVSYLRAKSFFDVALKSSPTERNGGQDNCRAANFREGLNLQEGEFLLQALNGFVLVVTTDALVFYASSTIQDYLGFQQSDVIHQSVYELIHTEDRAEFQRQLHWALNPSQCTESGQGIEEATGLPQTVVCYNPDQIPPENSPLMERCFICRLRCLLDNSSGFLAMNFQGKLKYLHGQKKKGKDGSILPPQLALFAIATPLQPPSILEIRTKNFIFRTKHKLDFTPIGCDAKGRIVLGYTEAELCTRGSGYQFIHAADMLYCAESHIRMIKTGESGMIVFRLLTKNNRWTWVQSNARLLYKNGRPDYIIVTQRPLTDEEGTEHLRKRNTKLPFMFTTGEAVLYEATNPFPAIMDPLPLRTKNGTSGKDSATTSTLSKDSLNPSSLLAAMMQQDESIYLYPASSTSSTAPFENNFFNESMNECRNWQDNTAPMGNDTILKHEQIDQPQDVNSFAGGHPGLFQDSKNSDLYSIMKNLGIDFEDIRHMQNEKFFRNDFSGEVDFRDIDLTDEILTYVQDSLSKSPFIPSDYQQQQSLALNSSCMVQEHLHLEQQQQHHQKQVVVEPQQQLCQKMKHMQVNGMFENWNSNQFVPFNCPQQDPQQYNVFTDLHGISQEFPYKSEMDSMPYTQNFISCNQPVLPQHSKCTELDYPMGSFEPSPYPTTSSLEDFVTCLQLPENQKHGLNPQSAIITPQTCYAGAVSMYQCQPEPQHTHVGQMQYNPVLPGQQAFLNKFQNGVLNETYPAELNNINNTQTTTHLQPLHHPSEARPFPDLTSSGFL
# Summary of the method: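 Measured in HG2L7.5c1 cells: CellTiter-Fluor signal (30 min incubation, 37C) for viability, then luciferase luminescence (30 min, room temperature). Compound contact time was 24 h at 37C, following a 5 h pre-incubation.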
# [8] = qHTS assay for small molecule activators of the heat shock response signaling pathway (AID 743210; active = well fitted activation curve with a large enough effect in the signal ratio in the repeat runs, with a control signal flat, not every such curve was filed as active; the % refers to the signal ratio;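 note: HeLa cells with beta-lactamase reporter driven by heat shock elements; series mostly up to about 63 µM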)
# Summary of the method: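 Beta-lactamase reporter read-out: FRET substrate fluorescence after 2.5 h at RT, following 5 h compound treatment at 37 C of HeLa cells carrying HSE-driven bla reporter; quantitative HTS format.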
# [9] = qHTS assay for small molecule agonists of the antioxidant response element (ARE) signaling pathway (AID 743202; active = well fitted activation curve with a large enough effect in the signal ratio in the repeat runs, not every such curve was filed as active; the % refers to the signal ratio)
# Summary of the method: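 HepG2 ARE-bla reporter line, 2,000 cells/well; 5 h preincubation 37 C/5% CO2; compound (DMSO) 16 h 37 C; B/G FRET substrate 2 h RT; fluorescence intensity.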
# [10] = biological target: Peroxisome proliferator-activated receptor gamma (Homo sapiens) (UniProt P37231); experiment: qHTS assay to identify small molecule antagonists of the peroxisome proliferator-activated receptor gamma (PPARg) signaling pathway (AID 743191; calls by dose curve; note: series mostly up to about 63 µM; nearly all actives have a fitted effect of over 30% in size)
# Summary of the method: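 GeneBLAzer PPARg UAS-bla HEK293H cells, 5 h post-plating, exposed to compounds 17 h at 37C. LiveBLAzer B/G FRET substrate added for 1 h at room temperature; beta-lactamase reporter read by fluorescence intensity.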
structure (smiles),measurement,setting,value
O=C(O)[C@H]1CN(C/C=C/P(=O)(O)O)CCN1,Potency,[1],inactive
same,Potency,[2],inactive
CCCCCN=C(N)N/N=C/c1c[nH]c2ccc(OC)cc12,Potency,[1],inactive
same,Potency,[2],inactive
same,Potency,[3],inactive
same,Potency,[4],13.3 µM (active)
same,Potency,[5],10.6 µM (active)
same,Potency,[6],29.8 µM (active)
C=C1C(=C/C=C2\CCC[C@]3(C)[C@@H]([C@H](C)CCCC(C)C)CC[C@@H]23)C[C@@H](O)C[C@@H]1O,Potency,[1],inactive
same,Potency,[2],inactive
CN1[C@@H](CC(=O)c2ccccc2)CCC[C@H]1C[C@H](O)c1ccccc1,Potency,[7],inactive
same,Potency,[2],inactive
same,Potency,[3],inactive
CS(=O)(=O)c1ccc([C@@H](CC2CCCC2)C(=O)Nc2cnccn2)cc1Cl,Potency,[7],inactive
O=C(Nc1ccccc1)c1cc(Cl)ccc1O,Potency,[7],3.06 µM (active)
same,Potency,[2],inactive
same,Potency,[4],6.92 µM (active)
CN1CC[C@H](c2c(O)cc(O)c3c(=O)cc(-c4ccccc4Cl)oc23)[C@H](O)C1,Potency,[4],inactive
same,Potency,[5],inactive
same,outcome,[8],inactive
NCCCC(=O)O,Potency,[7],inactive
same,Potency,[2],inactive
same,Potency,[3],inactive
CC[C@@H](C(=O)[C@@H](C)[C@@H](O)[C@H](C)CCc1ccc(C)c(O)c1C(=O)O)[C@H]1O[C@](CC)([C@H]2CC[C@](O)(CC)[C@H](C)O2)C[C@@H]1C,Potency,[7],inactive
same,Potency,[2],29.8 µM (active)
same,Potency,[3],inactive
Clc1nc(C(Cl)(Cl)Cl)c(Cl)c(Cl)c1Cl,Potency,[7],61.1 µM (active)
same,Potency,[2],inactive
same,Potency,[4],38.9 µM (active)
same,Potency,[5],30.6 µM (active)
same,Potency,[6],17.4 µM (active)
O=C(CCCCCCCCc1cccnc1)N1CCC(C=C(c2ccccc2)c2ccccc2)CC1,Potency,[7],inactive
same,Potency,[2],inactive
same,Potency,[4],19.5 µM (active)
same,Potency,[5],15.4 µM (active)
same,Potency,[6],inactive
CCCCCCCC1CCC(=O)O1 (configuration not stated),Potency,[7],inactive
COc1cc(NS(C)(=O)=O)ccc1Nc1c2ccccc2nc2ccccc12,Potency,[2],13.3 µM (active)
same,Potency,[3],21.3 µM (active)
CC(=O)N(C)C,Potency,[7],inactive
CC1=C(/C=C/C(C)=C/C=C/C(C)=C\C(=O)O)C(C)(C)CCC1,Potency,[7],inactive
same,Potency,[6],55.1 µM (active)
O=C1CCCCCCCCCCCCCC1,Potency,[2],inactive
same,Potency,[4],inactive
same,Potency,[9],inactive
same,Potency,[5],inactive
same,outcome,[8],inactive
CCC(C)(C)c1ccc(CC(C)CN2C[C@@H](C)O[C@@H](C)C2)cc1 (some centres not stated),Potency,[2],inactive
same,Potency,[10],inactive
same,Potency,[5],inactive
same,Potency,[6],inactive
same,outcome,[8],inactive
CN1CCN(CCCN2c3ccccc3Sc3ccc(Cl)cc32)CC1,Potency,[7],9.44 µM (active)
same,Potency,[2],23.7 µM (active)
same,Potency,[5],29.8 µM (active)
same,Potency,[6],inactive
same,outcome,[8],inactive
CCCCCCCCCCCC[n+]1ccc2ccccc2c1,Potency,[7],inactive
CN1CCN(c2ccccc2/C=C2\SCCN(c3ccc(Cl)c(Cl)c3)C2=O)CC1,Potency,[7],inactive
same,Potency,[4],49 µM (active)
same,Potency,[5],24.3 µM (active)
same,Potency,[6],54.9 µM (active)
CCCCCCCCOC(=O)c1cc(O)c(O)c(O)c1,Potency,[1],54.5 µM (active)
same,Potency,[4],34.7 µM (active)
same,Potency,[5],54.5 µM (active)
CC(O)(c1ccc(Cl)cc1)c1ccc(Cl)cc1,Potency,[7],inactive
same,Potency,[2],inactive
same,Potency,[4],inactive
same,Potency,[6],inactive
same,outcome,[8],inactive
O=C1c2ccccc2-c2n[nH]c3cccc1c23,Potency,[7],29.8 µM (active)
CC(=O)Nc1ccc(OC(C)=O)cc1,Potency,[2],inactive
CCN(CC)C(=O)[C@]1(c2ccccc2)C[C@@H]1CN,Potency,[2],inactive
CO/N=C(\C(=O)N[C@@H]1C(=O)N2C(C(=O)O)=C(COC(C)=O)CS[C@H]12)c1csc(N)n1 (stereo in doubt),Potency,[2],inactive
CCN(CC)C(=O)c1cccnc1,Potency,[2],inactive
COc1cc2c(c(OC)c1OC)-c1c(cc3c(c1OC)OCO3)C[C@@H](C)[C@](C)(O)C2,Potency,[2],29.8 µM (active)
same,Potency,[3],inactive
Cc1cc(CC(C)CC(C)(C)C)n(O)c(=O)c1 (configuration not stated) (tested in a mixture with another compound),Potency,[7],inactive
same,Potency,[2],inactive
same,Potency,[3],inactive
CCCn1c(=O)[nH]c(=O)c2[nH]cnc21,Potency,[2],inactive
Cc1cc(N)c2ccccc2[n+]1CCCCCCCCCC[n+]1c(C)cc(N)c2ccccc21,Potency,[7],inactive
same,Potency,[2],inactive
same,Potency,[3],inactive
CC(Cc1ccc(O)c(O)c1)C(C)Cc1ccc(O)c(O)c1 (configuration not stated),Potency,[7],inactive
same,Potency,[5],61.1 µM (active)
same,Potency,[6],inactive
O=C1OC(O)C(C(Cl)Cl)=C1Cl (configuration not stated),Potency,[7],inactive
same,Potency,[5],inactive
CN[C@H]1CC[C@@H](c2ccc(Cl)c(Cl)c2)c2ccc(S(N)(=O)=O)cc21,Potency,[7],inactive
same,Potency,[2],61.1 µM (active)
same,Potency,[4],49 µM (active)
same,Potency,[5],24.3 µM (active)
same,Potency,[6],inactive
same,outcome,[8],inactive
O=C(CCN1CCC(c2ccccc2)C1)c1ccc2c(c1)OCCO2 (configuration not stated),Potency,[7],inactive
same,Potency,[2],inactive
same,Potency,[3],inactive
same,Potency,[4],inactive
same,Potency,[5],inactive
same,Potency,[6],13.3 µM (active)
COc1c(Br)cc(Br)c(C)c1Br,Potency,[2],inactive
same,Potency,[4],inactive
same,Potency,[9],inactive
same,Potency,[5],inactive
same,Potency,[6],inactive
same,outcome,[8],inactive
CC(C)C[C@@H]1NC(=O)[C@H](CCCN)NC(=O)[C@H](C(C)C)NC(=O)[C@@H]2CCCN2C(=O)[C@@H](Cc2ccccc2)NC(=O)[C@H](CC(C)C)NC(=O)[C@H](CCCN)NC(=O)[C@H](C(C)C)NC(=O)[C@@H]2CCCN2C(=O)[C@@H](Cc2ccccc2)NC1=O (cyclo(V[Orn]L[dF]PV[Orn]L[dF]P)),Potency,[7],inactive
same,Potency,[2],18.8 µM (active)
CCCCCCCC[N+](C)(C)CCCCCCCC,Potency,[7],inactive
same,Potency,[2],inactive
same,Potency,[3],inactive
COc1cccc(-c2ccc(/C=C\CN3CCCCCC3)cc2Cl)c1,Potency,[7],inactive
same,Potency,[2],inactive
same,Potency,[3],inactive
same,Potency,[4],43.4 µM (active)
same,Potency,[5],54.2 µM (active)
Cc1ccc2nc(-c3ccc(N)cc3)sc2c1S(=O)(=O)O,Potency,[7],4.26 µM (active)
same,Potency,[2],inactive
same,Potency,[4],inactive
same,Potency,[5],inactive
same,Potency,[6],inactive
